{"source": "PubChem BioAssay AID463175", "about": "(Southern Research Specialized Biocontainment Screening …, 2010)", "note": "Active and inactive are the calls of the source.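 How the source made its calls: active means inhibition above 40% at one or more tested concentrations in the dose response counterscreen; inactive means inhibition below 40% at every dose tested.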"}
{"test": "general growth reporter, non-PhoP nmpC promoter – synthesized compounds, set 5, counter-screen for PhoP regulon inhibitor project, late-stage follow-up (AID 463175)", "details": "S. Typhimurium non-PhoP-regulated nmpC promoter-GFP fluorescence (growth counterscreen), 4 h; series mostly up to 150 µM"}
{"smiles": "O=C1C2=C(Nc3ccccc3SC2c2cccc(Br)c2)c2ccccc21", "note": "(stereo unspecified)", "outcome": "inactive"}
{"smiles": "Clc1ccc(C2Sc3ccccc3N=C3c4ccccc4CC32)cc1", "note": "(stereo unspecified)", "outcome": "inactive"}
{"smiles": "O=C1C2=C(Nc3ccccc3SC2c2ccc(Cl)cc2)c2ccccc21", "note": "(stereo unspecified)", "outcome": "inactive"}
{"smiles": "Cc1ccc(C2Sc3ccccc3N=C3c4ccccc4CC32)cc1", "note": "(stereo unspecified)", "outcome": "inactive"}
{"smiles": "COc1cccc(NC(=O)N2CCCN(Cc3ccccc3F)C2)c1", "outcome": "inactive"}
{"smiles": "O=C1C2=C(Nc3ccccc3SC2c2cccnc2)c2ccccc21", "note": "(stereo unspecified)", "outcome": "inactive"}
